Measured values published in PubChem BioAssay (NCI).
Where “and” joins values, the source holds several entries; their conditions need not be identical. Equal entries are not always repeated. The panel holds about 83,000 compounds, 20% with a hit somewhere; the sample as a whole holds those more often.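 Method: cells in 96-well plates; compound added at one concentration; 48 h incubation; percent growth measured; values under 10 scored active.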

Columns and labels:
Experiment in all cases: NCI-60 one-dose screen, 48 h (100 = growth as untreated, 0 = no growth, -100 = all killed)
Settings in all cases: 10 µM unless noted
[1] = tested on: T-47D breast
[2] = tested on: BT-549 breast
[3] = tested on: MDA-MB-435 melanoma
[4] = tested on: SW-620 colon
[5] = tested on: MCF7 breast
[6] = tested on: HCT-116 colon
[7] = tested on: HCC-2998 colon
[8] = tested on: KM12 colon

Measured: growth

CCCCOC1NC(=O)NC(=O)C1(F)C(=O)OCC (stereo not drawn)
inactive: [1] 80.5% and 74.7% | [2] 57.3% and 59.5% | [3] 56.9% and 53.4% | [4] 94.6% and 76.7% | [5] 46.6% and 27.8% | [6] 64.5% and 43.6% | [7] 45.5% and 26.1% | [8] 60.2% and 49.4%

O=[N+]([O-])c1cccc(N=Cc2ccccc2)c1
inactive: [1] 103% | [2] 101% | [3] 109% | [4] 117% | [5] 102% | [6] 103% | [7] 103% | [8] 112%

Cc1cc(-c2ccc(N=Nc3c(C)nn(-c4ccc(S(=O)(=O)O)cc4)c3O)c(C)c2)ccc1N=Nc1ccc(O)c(C(=O)O)c1
inactive: [1] 99.7% | [2] 98.5% | [3] 110% | [4] 98.8% | [5] 94% | [6] 99.8% | [7] 94% | [8] 96.1%

O=[N+]([O-])c1cccc2ccc(N/N=C/c3ccccc3O)nc12
inactive: [1] 38.1% and 78% | [2] 68.6% and 103% | [3] 101% and 106% | [4] 21.7% and 96.4% | [5] 42.5% and 61.7% | [6] 20.8% and 67.8% | [7] 110% | [8] 86.8% and 84.3%

O=C(O)COc1ccccc1F
inactive: [1] 107% | [2] 108% | [3] 108% | [4] 104% | [5] 107% | [6] 95.5% | [7] 111% | [8] 104%

CC1(CO)CCCC1NCCNC1CCCC1(C)CO (stereo not drawn)
inactive: [1] 97.8% and 106% | [2] 98.7% and 113% | [3] 98.4% and 102% | [4] 104% and 101% | [5] 94% and 95.3% | [6] 88.6% and 102% | [7] 99.4% and 118% | [8] 122% and 100%

Nc1c(Cl)cc2c(c1Br)C(=O)c1ccccc1C2=O
inactive: [1] 76% | [2] 114% | [3] 105% | [4] 99.6% | [5] 99.8% | [6] 96.7% | [7] 101% | [8] 106%

O=C(O)/C=C/C=C/c1ccccc1
inactive: [1] 100% and 105% | [2] 103% and 107% | [3] 105% and 111% | [4] 104% and 103% | [5] 92.9% and 94.4% | [6] 101% and 96% | [7] 104% | [8] 105% and 103%

Nc1nc(N)c2cc(S(=O)(=O)c3ccccc3)ccc2n1
inactive: [1] 72.7% and 59% | [2] 81.4% and 54.6% | [3] 33.5% and 31% | [4] 21.8% and 25.3% | [5] 40.2% and 29.5% | [6] 16.3% and 13.4% | [7] 30.6% | [8] 32.5% and 28.7%

Cc1ccc(NC(=S)N/C=C(\c2ccccc2)S(=O)Cc2ccccc2)c(C)c1 (stereo not drawn)
inactive: [1] 77.4% | [2] 99.3% | [3] 97.9% | [4] 98% | [5] 90.3% | [6] 100% | [7] 105% | [8] 102%

Cc1ccc(C(=O)c2ccc(C)cc2)cc1
inactive: [1] 90.7% and 94.9% | [2] 92% | [3] 103% and 105% | [4] 104% and 101% | [5] 99.9% and 95.3% | [6] 92.5% and 98% | [7] 87.5% and 99.8% | [8] 102% and 108%
